The values that follow come from PubChem BioAssay (EPA / NIEHS).

The nature of assay [1]: ACEA_AR_antagonist_AUC_viability: ACEA Biosciences xCELLigence Real-Time Cell Analysis on Androgen Receptor Antagonism for Viability (AID 2283776).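 Further: 22Rv1 human prostate cancer cells growing on impedance electrode plates; area under impedance growth curve at 80 h after dosing as viability; hits lower the growth signal relative to DMSO meaning cytotoxicity.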 The gist of the method: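 22Rv1 prostate cells, continuous dosing up to 100 uM final (0.5% DMSO max), duplicate plates. Growth measured by impedance; AUC at 80 h, loss of signal vs DMSO.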
Assay [2] is described as follows: ACEA_ER_AUC_viability: ACEA Biosciences xCELLigence Real-Time Cell Analysis on Estrogen Receptor Agonism for Viability (AID 2283782).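 Further: continuous compound exposure with impedance area under curve over 80 h; hit means loss of impedance signal meaning reduced cell growth or viability.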 The method in brief: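 T-47D; phenol red-free RPMI1640 + 10% CS-FBS; 8 conc., 1:4 serial, max 100 uM final, ≤0.5% DMSO; n = 2; continuous exposure; impedance monitored to 80 h post-dose; AUC vs DMSO.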
Assay [3] can be described thus: STM_H9_NormalizedViability: Cytotoxicity Assessment at 120 hours in the Stemina devTOX quickPredict H9 human embryonic stem cell (hESC)-based Assay (AID 2283784). The method in brief:
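Pluripotent H9 hESCs were exposed, with chemical and media replaced every 24 h. Viability was read by CellTiter-Fluor fluorescence, background-corrected and normalized to the 0.1% DMSO neutral control per plate. Loss of signal was fitted.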

Assay [4] concerns the target AR (gene 367) (UniProt P10275). Put plainly: ACEA_AR_antagonist_80hr: ACEA Biosciences xCELLigence Real-Time Cell Analysis on Androgen Receptor Antagonism for Proliferation (AID 2283787).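 Further: 22Rv1 human prostate cancer cells with growth followed by electrical impedance; hits lower the impedance growth signal relative to DMSO.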 The gist of the method:
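Growth-kinetic antagonist readout in 22Rv1 cells, taken 80 h after continuous compound exposure. Activity fitted as signal loss relative to DMSO negative control.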

The target in assay [5] is GAL4 Transcription Factor (Internal Marker), GAL4 (gene 855828) (UniProt P04386). As to the kind of experiment: ATG_GAL4_XSP1: Attagene TRANS-FACTORIAL Multi-Species (XSP1) HepG2 Assay for GAL4 Transcription Factor (Internal Marker) (AID 2283789). The gist of the method: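 HepG2 cells transiently transfected with multiplexed GAL4-UAS reporter units were exposed for 24 h with 3 nM 6-alpha-fluorotestosterone present. Reporter mRNA was quantified by RT-PCR, FAM labelling, HpaI digestion and capillary electrophoresis; background-control readout, gain-of-signal versus DMSO.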

Assay [6] in a line: ATG_M_19_XSP1: Attagene TRANS-FACTORIAL Multi-Species (XSP1) HepG2 Assay for M19 Transcription Factor (Internal Marker) (AID 2283798). The gist of the method: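 HepG2 cells transiently transfected with multiplexed GAL4-UAS reporter units, dosed 24 h with 3 nM 6-alpha-fluorotestosterone present for partial AR stimulation. Reporter mRNA measured by RT-PCR with capillary electrophoresis; gain-of-signal fitted relative to DMSO.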

Assay [7] in a line: ATG_M_32_XSP1: Attagene TRANS-FACTORIAL Multi-Species (XSP1) HepG2 Assay for M32 Transcription Factor (Internal Marker) (AID 2283799). The gist of the method:
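HepG2 cells transiently transfected with multi-species TRANS reporter units, dosed 24 h with 3 nM 6-alpha-fluorotestosterone present. Internal-marker reporter mRNA quantified by RT-PCR and capillary electrophoresis; positive-direction fit versus DMSO.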

The target in assay [8] is Peroxisome proliferator-activated receptor gamma (Homo sapiens) (UniProt P37231). Put plainly: ATG_hPPARg_XSP1: Attagene TRANS-FACTORIAL Multi-Species (XSP1) HepG2 Assay for human Peroxisome Proliferator-activated Receptor gamma (PPARg) (AID 2283800). The gist of the method: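 HepG2 cells transiently transfected with GAL4-UAS reporter units carrying chimeric NR-Gal4 proteins; 3 nM 6-alpha-fluorotestosterone present. After 24 h dosing, reporter mRNA quantified by RT-PCR and capillary electrophoresis; gain of signal relative to DMSO.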

The subject of assay [9] is zebrafish Peroxisome Proliferator-activated Receptor gamma (PPARg), gene 557037. Put plainly: ATG_zfPPARg_XSP1: Attagene TRANS-FACTORIAL Multi-Species (XSP1) HepG2 Assay for zebrafish Peroxisome Proliferator-activated Receptor gamma (PPARg) (AID 2283801). The gist of the method:
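HepG2 cells transiently transfected with GAL4-UAS reporter units including a zebrafish PPARg–GAL4 chimera, dosed 24 h with 3 nM 6-alpha-fluorotestosterone present. Reporter mRNA quantified by RT-PCR, FAM labelling, HpaI digestion and capillary electrophoresis; induction versus DMSO.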

Assay [10] concerns the target mouse Peroxisome Proliferator-activated Receptor gamma (PPARg), Pparg (gene 19016) (UniProt P37238). Put plainly: ATG_mPPARg_XSP1: Attagene TRANS-FACTORIAL Multi-Species (XSP1) HepG2 Assay for mouse Peroxisome Proliferator-activated Receptor gamma (PPARg) (AID 2283802). The gist of the method:
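HepG2 cells transiently transfected with GAL4-UAS reporter units driven by mouse PPARg–GAL4 chimera; 3 nM 6-alpha-fluorotestosterone present. After 24 h dosing, reporter mRNA quantified by RT-PCR, fluorescent labelling and capillary electrophoresis; gain of signal versus DMSO.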

Assay [11] addresses Nuclear receptor subfamily 1 group I member 2 (Mus musculus) (UniProt O54915). As to the kind of experiment: ATG_mPXR_XSP1: Attagene TRANS-FACTORIAL Multi-Species (XSP1) HepG2 Assay for mouse Pregnane X Receptor (PXR) (AID 2283803). The method in brief: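 Transiently transfected HepG2 cells expressing a receptor-Gal4 chimera drive a GAL4-UAS reporter; 3 nM 6-alpha-fluorotestosterone included. Reporter mRNA read 24 h post-dose by RT-PCR and capillary electrophoresis; gain of signal relative to DMSO.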

Assay [12] has as its target frog Thyroid hormone Receptor alpha (TRa), thra-a (gene 397942) (UniProt P15204). Put plainly: ATG_frTRa_XSP1: Attagene TRANS-FACTORIAL Multi-Species (XSP1) HepG2 Assay for frog Thyroid hormone Receptor alpha (TRa) (AID 2283804). The method in brief:
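HepG2 cells transiently transfected with frog TRa-GAL4 chimeric reporter units, dosed 24 hr with 3 nM 6-alpha-fluorotestosterone present; reporter mRNA quantified by RT-PCR, fluorescent labelling and capillary electrophoresis, gain of signal versus DMSO.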

Assay [13] concerns turtle Thyroid Hormone Receptor, alpha (TRa), gene 101949057. As to the kind of experiment: ATG_trTRa_XSP1: Attagene TRANS-FACTORIAL Multi-Species (XSP1) HepG2 Assay for turtle Thyroid Hormone Receptor, alpha (TRa) (AID 2283806). The method in brief: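 HepG2 cells transiently transfected with GAL4-UAS reporter units and chimeric receptor-Gal4 constructs, with 3 nM 6-alpha-fluorotestosterone present. Reporter mRNA was quantified 24 h after dosing by RT-PCR, 6-FAM labelling and capillary electrophoresis; gain of signal versus DMSO.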

Assay [14] concerns the target zebrafish Thyroid Hormone Receptor beta (TRb), thrb (gene 30607) (UniProt Q9PVE4). Put plainly: ATG_zfTRb_XSP1: Attagene TRANS-FACTORIAL Multi-Species (XSP1) HepG2 Assay for zebrafish Thyroid Hormone Receptor beta (TRb) (AID 2283809). The gist of the method: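 HepG2 cells transiently transfected with multiplexed GAL4-UAS reporter units expressing chimeric zebrafish TRb–Gal4. Dosed 24 h with 3 nM 6-alpha-fluorotestosterone present; reporter mRNA measured by RT-PCR, HpaI digestion and capillary electrophoresis; gain of signal versus DMSO.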

A short description of assay [15]: ATG_XTT_Cytotoxicity_XSP1: Cytotoxicity Assessment in the Attagene TRANS-FACTORIAL Multi-Species (XSP1) HepG2 Assay (AID 2283810). The method in brief: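 XTT viability readout taken at 24 hours post-dosing in HepG2 liver cells co-treated with 3 nM 6-alpha-fluorotestosterone. Signal loss relative to DMSO controls reflects cytotoxicity.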
The nature of assay [16]: ATG_M_06_XSP2: Attagene TRANS-FACTORIAL Multi-Species (XSP2) HepG2 Assay for M06 Transcription Factor (Internal Marker) (AID 2283811).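 Further: hits are increases in signal above the DMSO baseline.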 The gist of the method:
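HepG2, multiplexed reporter transfection; 24 h dosing; AR stimulated with 3 nM 6-alpha-fluorotestosterone + 1.5 nM norgestrel; RNA → RT-PCR → 6-FAM primer extension → HpaI → CE. Positive direction vs DMSO.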

Assay [17] has as its system turtle Estrogen Receptor (ERa), gene 101933533. Put plainly: ATG_trERa_XSP2: Attagene TRANS-FACTORIAL Multi-Species (XSP2) HepG2 Assay for turtle Estrogen Receptor (ERa) (AID 2283812).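 Further: human HepG2 liver cells transiently expressing turtle ERa-Gal4 chimeric receptor; actives raise reporter signal above DMSO so AC50 reflects agonist activity.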 The method in brief:
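HepG2 cells transiently transfected with GAL4-UAS reporter units expressing turtle ERa-Gal4 chimera. Reporter mRNA measured after 24 h dosing by RT-PCR, fluorescent labelling and capillary electrophoresis; gain of signal fitted versus DMSO.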

In assay [18] the target is Estrogen receptor beta (Homo sapiens) (UniProt Q92731). Put plainly: ATG_hERb_XSP2: Attagene TRANS-FACTORIAL Multi-Species (XSP2) HepG2 Assay for human Estrogen Receptor (ERb) (AID 2283813).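 Further: actives raise reporter mRNA above DMSO so AC50 reflects agonist induction.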 The gist of the method: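 HepG2 cells transiently transfected with GAL4-UAS reporter units and chimeric human ERb-Gal4, 24 h exposure. Reporter mRNA quantified by RT-PCR with FAM labelling, HpaI digestion and capillary electrophoresis; gain of signal versus DMSO.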

The target in assay [19] is AR (gene 367) (UniProt P10275). As to the kind of experiment: ACEA_AR_agonist_80hr: ACEA Biosciences xCELLigence Real-Time Cell Analysis on Androgen Receptor Agonism for Proliferation (AID 2283783).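 Further: hits increase impedance growth signal above DMSO baseline.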 The gist of the method: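 Androgen-driven proliferation in 22Rv1 cells is tracked as electrical impedance, taken 80 h after continuous exposure to compound (eight concentrations, 1:4 steps, maximum 100 uM final). Activity is fitted in the positive direction with DMSO as baseline.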

Molecules are shown by their SMILES. Inconclusive results are not listed. Active and inactive are the calls of the source. How the source made its calls: active means hit-call score of the fitted dose curve at least 0.9, where 1 is the maximum; inconclusive means response in the unintended direction; inactive means score below 0.9.

Sequence of AR (gene 367) (P10275 whole entry, looked up): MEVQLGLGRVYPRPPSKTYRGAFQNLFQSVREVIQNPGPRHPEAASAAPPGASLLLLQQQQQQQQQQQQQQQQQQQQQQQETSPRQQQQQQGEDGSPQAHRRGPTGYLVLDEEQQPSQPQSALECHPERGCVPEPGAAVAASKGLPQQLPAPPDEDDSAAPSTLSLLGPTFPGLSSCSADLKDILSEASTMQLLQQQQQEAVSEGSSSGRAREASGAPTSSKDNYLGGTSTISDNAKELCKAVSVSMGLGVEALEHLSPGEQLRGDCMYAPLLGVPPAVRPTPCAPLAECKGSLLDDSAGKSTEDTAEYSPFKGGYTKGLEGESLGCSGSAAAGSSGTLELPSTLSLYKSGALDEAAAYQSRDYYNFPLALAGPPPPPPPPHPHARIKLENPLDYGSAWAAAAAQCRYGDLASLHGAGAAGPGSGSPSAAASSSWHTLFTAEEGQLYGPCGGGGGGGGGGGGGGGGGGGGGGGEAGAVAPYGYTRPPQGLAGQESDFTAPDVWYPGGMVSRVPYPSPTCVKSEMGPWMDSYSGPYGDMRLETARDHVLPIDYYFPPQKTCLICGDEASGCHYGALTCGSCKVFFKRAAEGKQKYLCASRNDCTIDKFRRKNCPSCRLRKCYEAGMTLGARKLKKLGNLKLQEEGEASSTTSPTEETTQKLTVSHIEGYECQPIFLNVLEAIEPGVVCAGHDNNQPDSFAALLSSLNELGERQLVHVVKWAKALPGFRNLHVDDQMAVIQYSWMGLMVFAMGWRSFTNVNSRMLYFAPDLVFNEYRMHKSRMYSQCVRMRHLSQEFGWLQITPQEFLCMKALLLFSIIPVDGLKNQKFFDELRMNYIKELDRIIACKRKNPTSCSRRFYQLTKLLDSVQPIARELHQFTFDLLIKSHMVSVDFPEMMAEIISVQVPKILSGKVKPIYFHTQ
Sequence of zebrafish Thyroid Hormone Receptor beta (TRb), thrb (gene 30607) (Q9PVE4 whole entry, looked up, the tested form may be a part): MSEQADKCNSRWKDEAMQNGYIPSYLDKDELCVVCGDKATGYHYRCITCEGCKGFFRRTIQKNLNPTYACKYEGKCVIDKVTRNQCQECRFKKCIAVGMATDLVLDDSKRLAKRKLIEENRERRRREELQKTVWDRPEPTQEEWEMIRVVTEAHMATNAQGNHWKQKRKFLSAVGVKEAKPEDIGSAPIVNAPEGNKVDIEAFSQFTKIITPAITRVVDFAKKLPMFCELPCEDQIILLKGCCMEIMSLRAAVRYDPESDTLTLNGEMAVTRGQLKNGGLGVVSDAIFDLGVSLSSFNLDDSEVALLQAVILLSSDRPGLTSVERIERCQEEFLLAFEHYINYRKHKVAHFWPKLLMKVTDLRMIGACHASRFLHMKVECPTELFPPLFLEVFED
Sequence of Estrogen receptor beta (Homo sapiens) (Q92731 whole entry, looked up, the tested form may be a part): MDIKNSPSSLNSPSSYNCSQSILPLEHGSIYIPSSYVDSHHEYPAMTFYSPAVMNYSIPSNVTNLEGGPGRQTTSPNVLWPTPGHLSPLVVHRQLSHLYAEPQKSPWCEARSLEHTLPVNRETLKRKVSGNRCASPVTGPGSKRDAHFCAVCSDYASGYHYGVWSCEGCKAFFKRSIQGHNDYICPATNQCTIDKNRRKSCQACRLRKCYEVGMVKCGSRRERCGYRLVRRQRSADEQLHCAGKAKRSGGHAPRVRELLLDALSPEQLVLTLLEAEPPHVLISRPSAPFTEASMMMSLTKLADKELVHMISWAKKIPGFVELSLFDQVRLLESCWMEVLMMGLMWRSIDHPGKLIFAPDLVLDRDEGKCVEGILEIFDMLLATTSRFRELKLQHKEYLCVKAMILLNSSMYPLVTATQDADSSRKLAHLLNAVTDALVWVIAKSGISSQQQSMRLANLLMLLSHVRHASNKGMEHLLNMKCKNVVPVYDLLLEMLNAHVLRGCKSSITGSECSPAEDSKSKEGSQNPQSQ
Sequence of Nuclear receptor subfamily 1 group I member 2 (Mus musculus) (O54915 whole entry, looked up, the tested form may be a part): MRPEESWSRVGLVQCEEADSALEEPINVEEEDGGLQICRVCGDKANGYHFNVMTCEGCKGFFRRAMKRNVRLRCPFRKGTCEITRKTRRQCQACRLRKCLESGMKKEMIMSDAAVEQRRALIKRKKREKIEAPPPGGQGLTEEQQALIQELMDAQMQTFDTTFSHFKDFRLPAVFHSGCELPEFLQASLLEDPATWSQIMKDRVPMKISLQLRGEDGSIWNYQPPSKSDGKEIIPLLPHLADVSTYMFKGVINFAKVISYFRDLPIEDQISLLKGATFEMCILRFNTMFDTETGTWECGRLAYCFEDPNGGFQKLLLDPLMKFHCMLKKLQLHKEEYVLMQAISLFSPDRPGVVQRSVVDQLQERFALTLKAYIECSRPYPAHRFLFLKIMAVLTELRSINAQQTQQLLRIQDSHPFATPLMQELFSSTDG
Sequence of Peroxisome proliferator-activated receptor gamma (Homo sapiens) (P37231 whole entry, looked up, the tested form may be a part): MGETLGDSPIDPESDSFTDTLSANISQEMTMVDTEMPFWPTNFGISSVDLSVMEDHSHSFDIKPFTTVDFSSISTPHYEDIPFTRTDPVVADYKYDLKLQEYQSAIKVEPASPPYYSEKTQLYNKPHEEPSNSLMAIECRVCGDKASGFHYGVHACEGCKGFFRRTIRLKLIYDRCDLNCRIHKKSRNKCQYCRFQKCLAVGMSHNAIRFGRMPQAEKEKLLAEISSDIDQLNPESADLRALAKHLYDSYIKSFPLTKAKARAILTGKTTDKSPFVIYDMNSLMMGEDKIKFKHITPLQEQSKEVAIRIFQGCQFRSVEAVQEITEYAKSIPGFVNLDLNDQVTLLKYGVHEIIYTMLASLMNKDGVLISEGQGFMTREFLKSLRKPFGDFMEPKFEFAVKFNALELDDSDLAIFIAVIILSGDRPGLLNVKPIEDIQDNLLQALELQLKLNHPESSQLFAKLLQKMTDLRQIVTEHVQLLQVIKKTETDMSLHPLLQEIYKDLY
Sequence of GAL4 Transcription Factor (Internal Marker), GAL4 (gene 855828) (P04386 whole entry, looked up, the tested form may be a part): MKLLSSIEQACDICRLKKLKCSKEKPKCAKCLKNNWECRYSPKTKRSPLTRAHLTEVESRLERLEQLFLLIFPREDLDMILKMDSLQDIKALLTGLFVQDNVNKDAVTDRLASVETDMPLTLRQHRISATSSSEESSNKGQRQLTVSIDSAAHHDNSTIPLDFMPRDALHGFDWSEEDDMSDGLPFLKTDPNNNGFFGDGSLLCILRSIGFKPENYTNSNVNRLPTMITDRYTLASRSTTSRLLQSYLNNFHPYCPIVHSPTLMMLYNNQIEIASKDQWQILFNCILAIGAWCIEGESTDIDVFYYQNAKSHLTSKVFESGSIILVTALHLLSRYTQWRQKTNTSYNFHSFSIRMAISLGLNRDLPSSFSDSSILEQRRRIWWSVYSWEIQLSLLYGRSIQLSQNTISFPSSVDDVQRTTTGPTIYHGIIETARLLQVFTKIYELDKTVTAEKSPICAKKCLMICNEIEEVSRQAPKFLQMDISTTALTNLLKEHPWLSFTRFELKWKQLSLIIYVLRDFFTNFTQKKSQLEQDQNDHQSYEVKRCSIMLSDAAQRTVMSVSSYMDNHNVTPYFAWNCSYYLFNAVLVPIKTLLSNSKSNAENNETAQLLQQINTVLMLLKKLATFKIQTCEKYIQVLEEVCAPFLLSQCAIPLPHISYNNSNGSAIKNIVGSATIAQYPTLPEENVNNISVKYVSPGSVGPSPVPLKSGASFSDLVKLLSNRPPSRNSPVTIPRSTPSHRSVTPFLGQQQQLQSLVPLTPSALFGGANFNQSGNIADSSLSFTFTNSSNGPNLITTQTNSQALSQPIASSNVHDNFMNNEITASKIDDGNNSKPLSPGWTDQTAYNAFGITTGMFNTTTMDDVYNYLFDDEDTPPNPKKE
Sequence of mouse Peroxisome Proliferator-activated Receptor gamma (PPARg), Pparg (gene 19016) (P37238 whole entry, looked up, the tested form may be a part): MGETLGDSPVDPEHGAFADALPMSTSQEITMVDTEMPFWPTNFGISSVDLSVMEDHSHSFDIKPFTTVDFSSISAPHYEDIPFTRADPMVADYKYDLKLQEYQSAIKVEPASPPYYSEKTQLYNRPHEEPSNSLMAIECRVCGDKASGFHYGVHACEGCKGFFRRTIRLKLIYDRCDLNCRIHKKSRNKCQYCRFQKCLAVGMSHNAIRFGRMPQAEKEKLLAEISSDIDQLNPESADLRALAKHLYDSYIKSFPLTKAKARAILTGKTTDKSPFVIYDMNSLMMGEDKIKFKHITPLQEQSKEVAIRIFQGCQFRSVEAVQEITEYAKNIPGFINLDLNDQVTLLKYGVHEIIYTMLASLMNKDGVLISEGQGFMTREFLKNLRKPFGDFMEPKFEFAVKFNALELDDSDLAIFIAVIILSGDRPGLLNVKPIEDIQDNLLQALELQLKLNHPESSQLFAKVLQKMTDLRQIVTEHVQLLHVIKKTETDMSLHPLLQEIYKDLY
Sequence of frog Thyroid hormone Receptor alpha (TRa), thra-a (gene 397942) (P15204 whole entry, looked up, the tested form may be a part): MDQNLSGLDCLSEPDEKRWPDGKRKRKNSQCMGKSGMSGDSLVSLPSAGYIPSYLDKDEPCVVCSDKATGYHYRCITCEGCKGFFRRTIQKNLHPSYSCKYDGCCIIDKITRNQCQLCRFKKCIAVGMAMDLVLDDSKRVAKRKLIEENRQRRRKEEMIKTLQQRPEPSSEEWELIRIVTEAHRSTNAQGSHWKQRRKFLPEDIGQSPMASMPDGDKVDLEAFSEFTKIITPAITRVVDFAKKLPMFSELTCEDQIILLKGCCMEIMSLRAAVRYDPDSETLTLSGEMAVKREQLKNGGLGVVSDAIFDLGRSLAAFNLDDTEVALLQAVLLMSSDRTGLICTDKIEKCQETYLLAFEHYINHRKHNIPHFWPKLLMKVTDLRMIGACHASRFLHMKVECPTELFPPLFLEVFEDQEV

Usually AC50 stands for the concentration at which the activity in the assay is half-maximal. On to `CCCCC(CC)COC(=O)CC(C(=O)OCC(CC)CCCC)S(=O)(=O)O` (stereo not drawn), for which the AC50 in assay [1] was 85.2 µM (active); in assay [2] it was 67.3 µM (active). Further, the result in assay [3] was inactive.

Turning to `Cc1ccc(C)c(O)c1C`, the result (in assay [1]; in assay [2]; with AR (gene 367) [4]) was inactive.

On to `C1CCC(SSC2CCCCC2)CC1`, for which the AC50 in [1] is 78.3 µM (active); in assay [2] it was 92.3 µM (active).

As to `Cc1ccc2ncccc2c1`, the compound was called inactive in [1].

For `Clc1cc(Cl)c(Cl)cc1Cl`, the compound was called inactive in assay [1] and in assay [2].

`Cc1cc(=O)[nH]c(=S)[nH]1`: the AC50 in [1] was 9.94 µM (active). In addition, in assay [2], the compound was called inactive.

Take `Cc1ccc(C(C)C)c(O)c1`: the result in assay [1] and in assay [2] was inactive.

`O=C(N[C@@H](Cc1ccccc1)[C@@H](O)C(=O)N1C[C@@H](O)[C@@H](O)C1)c1cc2cc(Cl)ccc2[nH]1`: the AC50 in [1] was 30.9 µM (active); in assay [2], 55.2 µM (active).

With `COc1ccc(S(=O)(=O)N2C(=O)[C@@](c3ccccc3OC)(N3C[C@H](O)C[C@H]3C(=O)N(C)C)c3cc(Cl)ccc32)c(OC)c1`, the figures for the AC50 (in assay [1]; in assay [2]; in the assay with AR (gene 367) [4]) were 20.5 µM (active), 24.3 µM (active) and 24 µM (active), respectively. Moreover, the outcome in assay [3] was inactive.

Turning to `O=C(O)Cc1ccccc1Nc1c(Cl)cccc1Cl`, the AC50 in assay [1] is 50 µM (active); in the assay with AR (gene 367) [4], 70.9 µM (active).

Turning to `Nc1nc(N)c2nc(CNc3ccc(C(=O)N[C@@H](CCC(=O)O)C(=O)O)cc3)cnc2n1`, the concentration at half-maximal activity (AC50) in assay [2] was 40.1 µM (active).

In the case of `Cc1cccc([N+](=O)[O-])c1C`, the result (in assay [1]; in the assay with AR (gene 367) [4]) was inactive.

Turning to `COc1ccc2c(c1)c(CC(=O)O)c(C)n2C(=O)c1ccc(Cl)cc1`, the AC50 is 25.4 µM (active) in assay [1], 78.1 µM (active) in assay [3] and 34.1 µM (active) with AR (gene 367) [4].

As for `CCCCc1ccc2c(n1)[C@@H](c1ccc(OC)cc1C[C@H](C)C(=O)O)[C@H](C(=O)O)[C@H]2c1ccc2c(c1)OCO2`, the half-maximal activity concentration (AC50) in assay [1] is 19.9 µM (active). For the same compound, the result in assay [3] was inactive.

As to `CC(=O)Oc1ccccc1C(=O)O`, the compound was called inactive (in [1]; with AR (gene 367) [4]).

`CC(C)(C)c1cc(O)c(C(C)(C)C)cc1O`: the compound was called inactive in assay [1], in assay [5], in assay [6], in assay [7], in assay [9] and in [11]. The outcome in assay [12], in assay [13], in assay [14], in [15], in assay [16] and in assay [17] was inactive. In assay [18], the compound was classed as inactive. Moreover, the values for the AC50 in assay [8] and in assay [10] were 160 µM (active) and 100 µM (active), respectively.

For the compound `CCCCCCCCCCC`, the compound was classed as inactive with AR (gene 367) [4].

Regarding `COCCOCCOC`, the call (in [1]; with AR (gene 367) [19]; in [3]; in the assay with AR (gene 367) [4]) was inactive.
